Records with an inconclusive call do not appear. Calls of active or inactive are those of the source. Calls come from the whole dose curve; as a rule, active = well fitted activation curve with a large enough effect; inconclusive = small, poorly fitted or top-dose-only effect, or effect the other way; inactive = no such curve, though single readings can be large or run the other way.
Each compound was assayed against Pyruvate kinase PKLR (Homo sapiens) (UniProt P30613) (assay: Secondary assay for Activators of Human Liver Pyruvate Kinase). Conditions: purified hPK-L, LDH-coupled NADH fluorescence kinetic; series mostly up to 57.5 µM; activation: at the top concentration.
Pyruvate kinase PKLR (Homo sapiens), sequence (P30613 whole entry, looked up): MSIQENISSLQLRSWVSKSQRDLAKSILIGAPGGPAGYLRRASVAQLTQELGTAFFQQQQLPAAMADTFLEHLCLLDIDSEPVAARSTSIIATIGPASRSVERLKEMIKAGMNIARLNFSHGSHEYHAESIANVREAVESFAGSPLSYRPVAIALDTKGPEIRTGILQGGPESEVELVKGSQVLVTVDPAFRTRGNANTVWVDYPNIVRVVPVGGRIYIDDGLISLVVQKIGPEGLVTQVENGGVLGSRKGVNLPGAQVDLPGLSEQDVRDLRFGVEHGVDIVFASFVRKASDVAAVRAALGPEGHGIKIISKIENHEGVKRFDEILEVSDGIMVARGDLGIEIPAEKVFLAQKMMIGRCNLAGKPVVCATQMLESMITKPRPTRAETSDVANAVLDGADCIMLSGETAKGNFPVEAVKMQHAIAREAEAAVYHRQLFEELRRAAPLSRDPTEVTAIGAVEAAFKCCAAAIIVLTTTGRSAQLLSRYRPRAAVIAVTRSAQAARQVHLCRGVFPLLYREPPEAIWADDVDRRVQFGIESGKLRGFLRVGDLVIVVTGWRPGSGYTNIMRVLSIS
Excerpt: Confirmatory assay NIH Chemical Genomics Center [NCGC] Matthew G. Vander Heiden, M.D., Ph.D. [Harvard Medical School, 77 Avenue Louis Pasteur, Boston, MA 02115] NCGC Assay Overview: Human pyruvate kinase liver (hPK-L)enzyme was supplied as a highly purified (>95% pure) preparation from Harvard Medical School and a secondary assay was used to evaluate compounds. This assay couples the formation of pyruvate from hPK-R using lactate dehydrogenase (LDH) and NADH. The depletion of NADH is followed in a fluorescent-based kinetic assay that follows the formation of pyruvate to lactate, as catalyzed LDH. Pyruvate kinase substrates, PEP and ADP, were present in the assay at 0.1 mM and 4 mM respectively. In this kinetic assay initial rates were determined by following the fluorescence of NADH depletion.
NCGC Assay Protocol Summary: Three uL of substrate mix (final concentration, 50 mM Tris-Cl pH 8.0, 200 mM KCl, 15 mM MgCl2, 0.1 mM PEP, 4.0 mM ADP, and 0.2 mM NADH) was dispensed into black-solid 1536 well plates. 23 nL of compounds were delivered by a pin tool and 1 uL of enzyme mix (final concentrations, 10 nM hPK-L and 1 uM of LDH) was added. Plates were immediately placed in ViewLux (Perkin Elmer) and NADH fluorescence was determined at 30 second exposure intervals for between 3 and 6 minutes. Data were normalized to the uninhibited and EC100 activation using known activators such as fructose-bis-phosphate.

| Structure (SMILES) | activation | Potency |
| --- | --- | --- |
| O=S(=O)(NC1CCN(S(=O)(=O)c2c(F)cccc2F)C1)c1ccc2c(c1)OCCO2 (stereo not drawn) | 6.08% (inactive) |  |
| CC(=O)c1cc2c(s1)c1cnn(Cc3ccccc3F)c(=O)c1n2C |  | 0.794 µM (active) |
| Cn1c2cc(Br)sc2c2cnn(Cc3ccc(F)cc3F)c(=O)c21 |  | 2.51 µM (active) |
| Cn1c2cc(Br)sc2c2cnn(Cc3c(F)cccc3Cl)c(=O)c21 |  | 7.94 µM (active) |
| COc1ccc(Cn2ncc3c4sc(C)cc4n(C)c3c2=O)cc1F | -10.5% (inactive) |  |
| Cc1cc2c(s1)c1cnn(Cc3c(F)cccc3Cl)c(=O)c1n2C | 12.8% (inactive) |  |
| O=C1CN(S(=O)(=O)c2ccc3c(c2)OCCO3)CCN1S(=O)(=O)c1c(F)cccc1F | 1.7% (inactive) |  |
| Cn1c2ccsc2c2cnn(Cc3ccc(F)cc3)c(=O)c21 |  | 17.8 µM (active) |
| COc1cccc(Cn2ncc3c4sc(Br)cc4n(C)c3c2=O)c1 | -23.6% (inactive) |  |
| Cc1cc2c(s1)c1cnn(Cc3ccccc3F)c(=O)c1n2C |  | 3.52 µM (active) |
| Cc1cc2c(s1)c1cnn(Cc3cccc(Cl)c3)c(=O)c1n2C | 13.2% (inactive) |  |
| Cc1cc2c(s1)c1cnn(Cc3ccc(F)cc3F)c(=O)c1n2C | 5.17% (inactive) |  |
| O=S(=O)(NCCCCNS(=O)(=O)c1c(F)cccc1F)c1ccc2c(c1)OCCO2 | 9.7% (inactive) |  |
| O=C(c1c(F)cccc1F)N1CCN(S(=O)(=O)c2ccc3c(c2)OCCO3)CC1 | -3.15% (inactive) |  |
| C[C@H]1CN(S(=O)(=O)c2ccc3c(c2)OCCO3)CCN1S(=O)(=O)c1c(F)cccc1F | -21.2% (inactive) |  |
| O=S(=O)(c1ccc2ccccc2c1)N1CCN(S(=O)(=O)c2c(F)cccc2F)CC1 | 4.89% (inactive) |  |
| O=S(=O)(c1c(F)cccc1F)C1CCN(S(=O)(=O)c2ccc3c(c2)OCCO3)CC1 | -4.49% (inactive) |  |

| Structure (SMILES) | activation | Potency |
| --- | --- | --- |
| O=S(=O)(c1ccc2c(c1)OCCO2)N1CCN(S(=O)(=O)c2ccccn2)CC1 | 10.7% (inactive) |  |
| O=S(=O)(c1ccc2c(c1)OCCO2)N1CCN(S(=O)(=O)c2cccc[n+]2[O-])CC1 | -9.32% (inactive) |  |
| Cn1c2cc(CO)sc2c2cnn(Cc3ccccc3F)c(=O)c21 |  | 2.24 µM (active) |
| O=S(=O)(NCC1CN(S(=O)(=O)c2ccc3c(c2)OCCO3)C1)c1c(F)cccc1F | -10.5% (inactive) |  |
| Cn1ccc2cc(S(=O)(=O)N3CCN(S(=O)(=O)c4c(F)cccc4F)CC3)ccc21 | 5.33% (inactive) |  |
| Cn1c2cc(B(O)O)sc2c2cnn(Cc3ccccc3F)c(=O)c21 | -4.09% (inactive) |  |
| Cc1cc2c(s1)c1c(C)nn(Cc3ccccc3F)c(=O)c1n2C | 27.8% (inactive) |  |
| O=S(=O)(c1ccc2c(c1)OCCCO2)N1CCN(S(=O)(=O)c2c(F)cccc2F)CC1 | 2.62% (inactive) |  |
| Cn1c2cc(B(O)O)sc2c2cnn(Cc3c(F)cccc3Cl)c(=O)c21 | 4.69% (inactive) |  |
| Cc1cc2c(s1)c1cnn(Cc3ccccc3)c(=O)c1n2C | 1.72% (inactive) |  |
| COc1ccc(S(=O)(=O)N2CCN(S(=O)(=O)c3ccc4c(c3)OCCO4)CC2)cc1 | 11.4% (inactive) |  |
| Cc1nc2ccc(S(=O)(=O)N3CCN(S(=O)(=O)c4c(F)cccc4F)CC3)cc2s1 | 9.53% (inactive) |  |
| COc1cc2c(s1)c1cnn(Cc3ccccc3F)c(=O)c1n2C |  | 2.51 µM (active) |
| O=S(=O)(NC1CCC(NS(=O)(=O)c2c(F)cccc2F)CC1)c1ccc2c(c1)OCCO2 (stereo not drawn) | -4.61% (inactive) |  |
| COc1cccc(Cn2ncc3c4sc(B(O)O)cc4n(C)c3c2=O)c1 | 35.1% (inactive) |  |
| Cn1c2cc(Br)sc2c2cnn(Cc3c(F)cccc3F)c(=O)c21 | 31.7% (inactive) |  |

From PubChem BioAssay AID1541 (National Center for Advancing Translational Sciences (NCATS), 2009)
